Assay outcomes: PubChem BioAssay, National Center for Advancing Translational Sciences (NCATS)
Compounds with a hit are over-represented: about 14% of the library has one in this group of screens.
AID923 – qHTS Assay for Allosteric/Competitive Inhibitors of Caspase-1: Spectroscopic Profiling in AFC Spectral Region; compound fluorescence, AFC spectral region (405/520 nm); Potency, µM (series often up to 57.5 µM), usual class: activators; actives 1.1% (n = 75,000); AID 923, 2007
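Titrations up to 57 uM read every 20 sec for 3 min (405/520 nm) with 50 nM caspase 1 and 5 uM Ac-WEHD-AFC, pH 7.5 HEPES buffer. Fluorescence-vs-time intercept gave baseline, scaled against on-plate AFC standard.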
CRE Fsk mod – Cell signaling CRE-BLA (Fsk stim) | CHO CRE-bla reporter (cAMP response element driving beta-lactamase), forskolin EC10, beta-lactamase ratio | Potency, µM (doses to about 38.2 µM), actives largely listed as activators | actives 2.5% (n = 71,000) | AID 662, 2007; active means well fitted activation curve with a large enough effect in the signal ratio, with a control signal flat, not every such curve was filed as active; inconclusive means small, poorly fitted or top-dose-only effect, or effect the other way, or a change in a side signal; the % refers to the signal ratio
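The 460nm/530nm emission ratio after CCF4 loading defined %Activity, from which AC50 values were obtained. CRE-bla CHO cells received compound dilution series together with an EC10 level of NKH 477 for 3 hours at 37 degrees Celsius.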
4MU fluor – qHTS Assay for Spectroscopic Profiling in 4-MU Spectral Region | AID 589, 2007 | compound autofluorescence, 340/450 nm, 4-MU equivalents; active compounds read high | actives 11% (n = 59,000) | max dye-equivalent concentration, M; in the data active means max dye-equivalent concentration above about 10 nM; inconclusive means mostly about 1.1 nM to 9.6 nM
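Compounds in 100 mM Tris, pH 8.0, sat 15 min at room temperature before fluorescence was read at 340 nm excitation/450 nm emission; a per-plate six-point 4-MU standard curve converted signals to dye-equivalent concentration at each compound concentration.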
A350 fluor – qHTS Assay for Spectroscopic Profiling in A350 Spectral Region | Compound autofluorescence, 340/450 nm, Alexa 350 dye-equivalents; active compounds read high | max dye-equivalent concentration, M | actives 11% (n = 59,000) | AID 590, 2007; in the data active means max dye-equivalent concentration above about 10 nM; inconclusive means mostly about 1.1 nM to 9.6 nM
HSD17B inh – qHTS Assay for Inhibitors of HSD17B4, hydroxysteroid (17-beta) dehydrogenase 4. 3-hydroxyacyl-CoA dehydrogenase type-2 (Homo sapiens), Q99714. recombinant HSD17B10, NADH fluorescence kinetic. Potency, µM (titrated, usually from 57.1 µM), hits mostly inhibitors. actives 7.6% (n = 75,000);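 further: the protocol describes HADH2 (HSD17B10) and not the HSD17B4 of the title; nearly all actives have a fitted effect of over 70% in size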
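20 nM HADH2, pH 9.0 Tris/Tween; cpd preinc 15 min RT; start w/ 1 mM NAD+ + 90 uM b-hydroxybutyryl-CoA; kinetic fluor ex360/em450 q30s x 4 min; delta last-first.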
HADH2 inh – qHTS Assay for Inhibitors of HADH2 (Hydroxyacyl-Coenzyme A Dehydrogenase, Type II). 3-hydroxyacyl-CoA dehydrogenase type-2 (Homo sapiens), Q99714. recombinant HADH2, NADH fluorescence, beta-hydroxybutyryl-CoA. Potency, µM (top dose mostly 57.1 µM), actives largely listed as inhibitors. actives 3.4% (n = 73,000). AID 886, 2007; further: nearly all actives have a fitted effect of over 60% in size
Target sequence (Q99714 whole entry, looked up, one chain of several): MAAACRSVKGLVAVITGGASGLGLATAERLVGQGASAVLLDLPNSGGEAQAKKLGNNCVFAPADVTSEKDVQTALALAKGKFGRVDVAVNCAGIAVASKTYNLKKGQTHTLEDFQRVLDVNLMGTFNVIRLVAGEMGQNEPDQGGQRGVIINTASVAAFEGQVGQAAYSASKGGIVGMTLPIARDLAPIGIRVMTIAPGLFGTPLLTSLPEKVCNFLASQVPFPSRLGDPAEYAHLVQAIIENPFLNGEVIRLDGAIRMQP
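Buffer 100 mM Tris-HCl pH 9.0/0.01% Tween-20; HADH2 20 nM; NAD+ 1 mM; beta-hydroxybutyryl-CoA 90 uM (all final). 15 min cpd preincubation, RT.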
Of the large screens only hits and unclear results are named; the others gave an inactive call; ! = not active in a repeat. Unless noted, the call rests on the fitted dose curve; in most records, active means well fitted curve in the direction sought with a large enough effect; inconclusive means small, poorly fitted or top-dose-only effect, or another doubt; inactive means no such curve, though single readings can be large; an effect the other way counts as inactive or inconclusive.

COc1ccccc1N1CCN(C/C=C/c2ccc(N(C)C)cc2)CC1	HSD17B inh 32µM, HADH2 inh 32µM (no result: 4MU fluor, A350 fluor)
Cc1ccc(CN2C3=NC(=O)CN3c3ccccc32)cc1	4MU fluor inconclusive, A350 fluor inconclusive
CCN(CC)C(=O)Oc1ccc2c(=O)c(-c3ccccc3)coc2c1	CRE Fsk mod inconclusive, 4MU fluor inconclusive, A350 fluor inconclusive
CC(C)(C)c1ccc(S(=O)(=O)/C=C\C#N)cc1	CRE Fsk mod inconclusive, A350 fluor inconclusive, HSD17B inh 16µM
O=C(C1CCC(CNc2c(N3CCOCC3)c(=O)c2=O)CC1)N1CCN(c2ccccc2)CC1 (stereo not drawn)	none (no result: 4MU fluor, A350 fluor)
CC(=O)N1CCCc2cc(S(=O)(=O)N3CCc4ccccc4C3)ccc21	CRE Fsk mod inconclusive, 4MU fluor 6.1e-08M, A350 fluor 6.7e-08M
O=C(Nc1ccccc1)Nc1ccccn1	CRE Fsk mod inconclusive
CCOC(=O)N1CCN(C(=O)CC(C(=O)N2CCc3ccccc32)n2ccnc2)CC1 (stereo not drawn)	none
Cc1cccc(-c2nnn(CC/C(N)=N/O)n2)c1	none
O=C(c1ccccc1)c1cccn1CC(=O)N1CCCCCC1	CRE Fsk mod inconclusive
CC1=C(C(=O)OC(C)C)C(c2cccs2)n2ncnc2N1 (stereo not drawn)	none (no result: 4MU fluor, A350 fluor)
COc1ccc(-c2cc(C(=O)O)[nH]n2)cc1OC	none
CCCN(CCC)CCNC(=O)C(NS(=O)(=O)c1ccc2c(c1)CCC(=O)N2)c1ccccc1 (stereo not drawn)	CRE Fsk mod inconclusive, 4MU fluor inconclusive, A350 fluor inconclusive
CCCCOC(=O)Cc1c(O)c2ccccc2[nH]c1=O	HSD17B inh inconclusive, HADH2 inh inconclusive (no result: 4MU fluor, A350 fluor)
Cc1ccc(S(=O)(=O)/C=C\C#N)cc1	CRE Fsk mod inconclusive, HSD17B inh 40µM (no result: 4MU fluor, A350 fluor)
CS(=O)(=O)N1CCCC(C(=O)NCc2ccccn2)C1 (stereo not drawn)	CRE Fsk mod inconclusive
CCOC(=O)N1CCN(C(=O)CCCn2c(=S)[nH]c3ccccc3c2=O)CC1	none
O=C(c1ccc2c(=O)n(-c3ccccc3)c(=O)[nH]c2c1)N1CCCCC1	4MU fluor 4.8e-08M, A350 fluor 5e-08M, HSD17B inh 32µM, HADH2 inh inconclusive
COc1ccc(CNC(=O)C2CCCN2C(=O)NC2CCCCC2)cc1 (stereo not drawn)	4MU fluor 5e-07M, A350 fluor 4e-07M
Cc1ccc(C(=O)C2CCN(CC(=O)NC3CCCCC3)CC2)cc1	none
CC(=O)OCC1OC(n2ccc(=O)[nH]c2=O)C(O)C1O (stereo not drawn)	CRE Fsk mod inconclusive, A350 fluor inconclusive
COc1ccc2cc3cc(C(=O)NCCc4ccc(OC)c(OC)c4)oc3nc2c1	CRE Fsk mod 3.2µM, 4MU fluor 1.1e-07M, A350 fluor 1e-07M, HSD17B inh 13µM
CC(=O)c1ccc(Nc2nc(C)nc3c2oc2ccccc23)cc1	CRE Fsk mod 2µM, 4MU fluor 1.1e-07M, A350 fluor 1e-07M
CSc1nc2ccc(NS(=O)(=O)c3ccc(Cl)s3)cc2s1	CRE Fsk mod inconclusive, 4MU fluor inconclusive, A350 fluor inconclusive
CC1(C)Cc2c(sc3c2c(=N)n(Cc2ccco2)c(=O)n3Cc2ccc(F)cc2)CO1	CRE Fsk mod 4µM
CCCCN(CC)CCCNC(=O)c1cc2cc3ccc(OC)cc3nc2o1	CRE Fsk mod inconclusive, 4MU fluor 7.5e-06M, A350 fluor 7.1e-06M, HSD17B inh 25µM, HADH2 inh inconclusive
CCOC(=O)N1CCN(C(=O)c2ccc3c(=O)n(Cc4ccccc4)c(=S)[nH]c3c2)CC1	CRE Fsk mod inconclusive
Cc1nc2n(n1)C(c1ccccc1)C1=C(CC(c3ccco3)CC1=O)N2 (stereo not drawn)	CRE Fsk mod inconclusive, 4MU fluor 2.4e-07M, A350 fluor 3.1e-07M, HSD17B inh inconclusive, HADH2 inh inconclusive
CC1CCN(C(=O)CSc2nc3ccccc3[nH]2)CC1	none (no result: 4MU fluor, A350 fluor)
O=C(Cc1ccc(F)cc1)OCC(=O)c1cc2ccccc2o1	CRE Fsk mod inconclusive, HADH2 inh inconclusive
Cc1cc(-c2ccccc2)nc(N2CCC(C(=O)NC(C)C)CC2)n1	4MU fluor 3.6e-08M, A350 fluor 4.6e-08M
COCCCn1c2nc3ccccc3nc2c2c(=O)n(-c3ccccc3OC)c(C)nc21	4MU fluor 1.7e-07M, A350 fluor 1.6e-07M (no result: AID923, CRE Fsk mod, HSD17B inh, HADH2 inh)
CC(C)CN(C)c1nc(N)c(C(=O)N=C(N)N)nc1Cl	4MU fluor 1.2e-08M, A350 fluor 1.2e-08M
O=C(CN1CCN(Cc2ccccc2)CC1)N1CCCc2c1c(=O)oc1ccc(O)cc21	none
CNc1oc(-c2cccs2)nc1C#N	4MU fluor 2.2e-06M, A350 fluor 2.6e-06M (no result: AID923, CRE Fsk mod, HSD17B inh, HADH2 inh)
CCOC(=O)N1CCN(C(=O)c2ccc3c(=O)n(CCOC)c(=O)[nH]c3c2)CC1	4MU fluor 2e-08M, A350 fluor 2.1e-08M, HSD17B inh 25µM, HADH2 inh inconclusive
CCN1CCN(CCCNC(=O)c2cn(CCOC)c(=O)c3c2c2ccccc2n3C)CC1	CRE Fsk mod inconclusive, 4MU fluor 6.5e-07M, A350 fluor 6.9e-07M, HSD17B inh 25µM, HADH2 inh inconclusive
Cc1cccc(CNc2ncnc3ccc(-c4cccc(C#N)c4)cc23)c1	CRE Fsk mod inconclusive, HSD17B inh 25.1µM, HADH2 inh inconclusive
NC(N)=NC(=O)c1nc(Cl)c(N2CCCCCC2)nc1N	4MU fluor inconclusive, A350 fluor inconclusive
COCCn1cc(C(=O)NCCCN2CCC(C)CC2)c2c3ccccc3n(C)c2c1=O	4MU fluor 4.6e-07M, A350 fluor 4.9e-07M, HSD17B inh 25µM, HADH2 inh inconclusive
CC(=O)N1CCN(c2ccc(Nc3ncnc4c3oc3ccccc34)cc2)CC1	A350 fluor inconclusive, HSD17B inh inconclusive
COc1cc2c(cc1OC)[C@H](c1ccccc1)CN(C)CC2	none
CCOC(=O)N1CCN(C(=O)CCCOc2ccccc2)CC1	none
COCCCn1c(SCC(=O)Nc2ccc(C(=O)OC)cc2)nc2ccccc2c1=O	CRE Fsk mod inconclusive
O=C1c2ccccc2C(=O)c2c(O)c(O)cc(O)c21	HSD17B inh 7.9µM (no result: CRE Fsk mod, 4MU fluor, A350 fluor, HADH2 inh)
CC(=O)Nc1ccc(-n2c(C)c(C(C)=O)c(C(C)=O)c2C)cc1	none (no result: 4MU fluor, A350 fluor)
CCC(C)n1nccc1NC(=O)C(C)OC(=O)c1cc2ccccc2[nH]1 (stereo not drawn)	CRE Fsk mod inconclusive, HSD17B inh 25µM, HADH2 inh inconclusive
Cc1nc2ccccc2c2oc(C(=O)NC3CC3)cc12	CRE Fsk mod 7.9µM (no result: 4MU fluor, A350 fluor)
O=C(CSc1nc2ccccc2[nH]1)N1CCN(c2ccc(F)cc2)CC1	CRE Fsk mod inconclusive, 4MU fluor 5.2e-08M, A350 fluor 4.9e-08M
